Assay results reported in PubChem BioAssay AID1159580 (chemical genetic matrix, 2015).
Where “and” joins values, the source holds several entries; their conditions need not be identical. Identical values can stand only once. Among all 5,500 compounds or so, about 2,000 (36%) were called active. Inconclusive results (about 18%) are left out. Cut-off read from the data, not from the text of the source: active = normalized growth mostly below about 0.91 (no sharp cut-off); inconclusive = no clear call, values can overlap the other calls; inactive = mostly above about 0.92. The list shows a part of the results.

Assay: chemical genetic growth profiling, strain panel (AID 1159580);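 note: tested at 20 µM; growth read once vehicle control cultures reached saturation at 30 °C; 1 = growth at the plate median or of vehicle wells; lower values mean less growth of the strain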
Details: growth OD

Measured: normalized growth

CN(C)CCCN1c2ccccc2CCc2ccccc21
inactive: S. cerevisiae deletion strains, locus YJR075W, strain HOC1, stronger effect = lower value 0.97 | S. cerevisiae deletion strains, locus YKL009W, strain mrt4, stronger effect = lower value 0.992 | S. cerevisiae deletion strains, locus YKL068W, stronger effect = lower value 0.992 | S. cerevisiae deletion strains, locus YKL085W, strain MDH1 (second series), stronger effect = lower value 0.987 | S. cerevisiae deletion strains, locus YKL085W, strain MDH1, stronger effect = lower value 0.987 | S. cerevisiae deletion strains, locus YKL160W, strain elf1, stronger effect = lower value 1 | S. cerevisiae deletion strains, locus YKR001C, strain vps1, stronger effect = lower value 0.988 | S. cerevisiae deletion strains, locus YKR026C, strain gcn3, stronger effect = lower value 1.01 | S. cerevisiae deletion strains, locus YKR091W, strain srl3, stronger effect = lower value 1.01 | S. cerevisiae deletion strains, locus YLL001W, strain dnm1, stronger effect = lower value 0.994 | S. cerevisiae deletion strains, locus YLL026W, stronger effect = lower value 0.999 | S. cerevisiae deletion strains, locus YLL041C, strain sdh2, stronger effect = lower value 1.01 | S. cerevisiae deletion strains, locus YLR027C, strain aat2, stronger effect = lower value 1 | S. cerevisiae deletion strains, locus YLR039C, strain RIC1, stronger effect = lower value 1.15 | S. cerevisiae deletion strains, locus YLR058C, strain SHM2, stronger effect = lower value 1 | S. cerevisiae deletion strains, locus YLR102C, strain apc9, stronger effect = lower value 0.984 | S. cerevisiae deletion strains, locus YLR113W, strain HOG1, stronger effect = lower value 1.01 | S. cerevisiae deletion strains, locus YLR221C, strain rsa3, stronger effect = lower value 0.98 | S. cerevisiae deletion strains, locus YLR258W, strain gsy2, stronger effect = lower value 0.989 | S. cerevisiae deletion strains, locus YLR262C, strain YPT6 (second series), stronger effect = lower value 1.04 | S. cerevisiae deletion strains, locus YLR262C, strain YPT6, stronger effect = lower value 1.25 | S. cerevisiae deletion strains, locus YLR268W, strain sec22, stronger effect = lower value 0.994 | S. cerevisiae deletion strains, locus YLR320W, strain mms22, stronger effect = lower value 0.991 | S. cerevisiae deletion strains, locus YLR330W, strain CHS5, stronger effect = lower value 1.01 | S. cerevisiae deletion strains, locus YLR342W, strain FKS1 (second series), stronger effect = lower value 0.997 | S. cerevisiae deletion strains, locus YLR342W, strain FKS1, stronger effect = lower value 1 | S. cerevisiae deletion strains, locus YLR357W, strain rsc2, stronger effect = lower value 1.01 | S. cerevisiae deletion strains, locus YLR370C, strain arc18, stronger effect = lower value 1.01 | S. cerevisiae deletion strains, locus YLR371W, strain rom2, stronger effect = lower value 0.987 | S. cerevisiae deletion strains, locus YLR384C, strain iki3, stronger effect = lower value 1.01 | S. cerevisiae deletion strains, locus YLR418C, strain cdc73, stronger effect = lower value 0.956 | S. cerevisiae deletion strains, locus YML016C, strain PPZ1, stronger effect = lower value 1.01 | S. cerevisiae deletion strains, locus YML032C, strain rad52, stronger effect = lower value 0.996 | S. cerevisiae deletion strains, locus YML120C, strain ndi1, stronger effect = lower value 0.992 | S. cerevisiae deletion strains, locus YML124C, strain tub3, stronger effect = lower value 0.996 | S. cerevisiae deletion strains, locus YMR058W, strain fet3, stronger effect = lower value 1.01 | S. cerevisiae deletion strains, locus YMR078C, strain ctf18, stronger effect = lower value 0.985 | S. cerevisiae deletion strains, locus YMR125W, strain sto1, stronger effect = lower value 1.01 | S. cerevisiae deletion strains, locus YMR129W, stronger effect = lower value 1 | S. cerevisiae deletion strains, locus YMR205C, strain PFK2, stronger effect = lower value 0.998 | S. cerevisiae deletion strains, locus YMR223W, strain ubp8, stronger effect = lower value 0.962 | S. cerevisiae deletion strains, locus YMR231W, strain pep5, stronger effect = lower value 0.998 | S. cerevisiae deletion strains, locus YMR263W, strain SAP30, stronger effect = lower value 1 | S. cerevisiae deletion strains, locus YMR307W, strain GAS1, stronger effect = lower value 1.09 and 0.988 | S. cerevisiae deletion strains, locus YNL067W, strain RPL9B, stronger effect = lower value 1 | S. cerevisiae deletion strains, locus YNL071W, strain lat1, stronger effect = lower value 1 | S. cerevisiae deletion strains, locus YNL128W, strain TEP1, stronger effect = lower value 1 | S. cerevisiae deletion strains, locus YNL153C, strain GIM3, stronger effect = lower value 1.01 | S. cerevisiae deletion strains, locus YNL175C, strain NOP13, stronger effect = lower value 1 | S. cerevisiae deletion strains, locus YNL183C, strain NPR1, stronger effect = lower value 0.942 | S. cerevisiae deletion strains, locus YNL197C, strain WHI3, stronger effect = lower value 1 | S. cerevisiae deletion strains, locus YNL209W, strain ssb2, stronger effect = lower value 1.03 | S. cerevisiae deletion strains, locus YNL224C, strain SQS1, stronger effect = lower value 1.05 | S. cerevisiae deletion strains, locus YNL233W, strain BNI4, stronger effect = lower value 1.01 | S. cerevisiae deletion strains, locus YNL248C, strain rpa49, stronger effect = lower value 0.988 | S. cerevisiae deletion strains, locus YNL250W, strain rad50, stronger effect = lower value 0.987 | S. cerevisiae deletion strains, locus YNL271C, strain bni1, stronger effect = lower value 0.993 | S. cerevisiae deletion strains, locus YNL298W, strain CLA4, stronger effect = lower value 1 | S. cerevisiae deletion strains, locus YNL307C, strain MCK1, stronger effect = lower value 0.982 | S. cerevisiae deletion strains, locus YNL322C, strain KRE1 (second series), stronger effect = lower value 0.997 | S. cerevisiae deletion strains, locus YNL322C, strain KRE1, stronger effect = lower value 1 and 0.979 | S. cerevisiae deletion strains, locus YNR049C, strain mso1, stronger effect = lower value 1.03 | S. cerevisiae deletion strains, locus YNR052C, strain pop2, stronger effect = lower value 0.978 | S. cerevisiae deletion strains, locus YOL006C, strain TOP1, stronger effect = lower value 0.946 | S. cerevisiae deletion strains, locus YOL012C, strain htz1 0.613 | S. cerevisiae deletion strains, locus YOL147C, strain pex11, stronger effect = lower value 0.994 | S. cerevisiae deletion strains, locus YOR001W, strain rrp6, stronger effect = lower value 1 | S. cerevisiae deletion strains, locus YOR061W, strain CKA2, stronger effect = lower value 1.01 | S. cerevisiae deletion strains, locus YOR069W, strain VPS5, stronger effect = lower value 1 | S. cerevisiae deletion strains, locus YOR070C, strain gyp1, stronger effect = lower value 1 | S. cerevisiae deletion strains, locus YOR080W, strain dia2, stronger effect = lower value 0.995 | S. cerevisiae deletion strains, locus YOR083W, strain WHI5 (second series), stronger effect = lower value 1.07 | S. cerevisiae deletion strains, locus YOR083W, strain WHI5, stronger effect = lower value 0.995 | S. cerevisiae deletion strains, locus YOR106W, strain vam3, stronger effect = lower value 0.997 | S. cerevisiae deletion strains, locus YOR136W, strain idh2, stronger effect = lower value 0.999 | S. cerevisiae deletion strains, locus YOR144C, strain elg1, stronger effect = lower value 0.992 | S. cerevisiae deletion strains, locus YOR184W, strain ser1, stronger effect = lower value 1.02 | S. cerevisiae deletion strains, locus YOR231W, strain MKK1, stronger effect = lower value 0.975 | S. cerevisiae deletion strains, locus YOR265W, strain rbl2, stronger effect = lower value 1.01 | S. cerevisiae deletion strains, locus YOR270C, strain vph1, stronger effect = lower value 0.932 | S. cerevisiae deletion strains, locus YOR290C, strain snf2, stronger effect = lower value 1 | S. cerevisiae deletion strains, locus YOR316C, strain cot1, stronger effect = lower value 0.993 | S. cerevisiae deletion strains, locus YPL051W, strain arl3, stronger effect = lower value 0.992 | S. cerevisiae deletion strains, locus YPL055C, strain LGE1, stronger effect = lower value 0.99 and 0.992 | S. cerevisiae deletion strains, locus YPL078C, strain atp4, stronger effect = lower value 1.01 | S. cerevisiae deletion strains, locus YPL106C, strain sse1, stronger effect = lower value 0.996 | S. cerevisiae deletion strains, locus YPL240C, strain hsp82, stronger effect = lower value 1 | S. cerevisiae deletion strains, locus YPL241C, strain CIN2, stronger effect = lower value 1.01 | S. cerevisiae deletion strains, locus YPL256C, strain CLN2, stronger effect = lower value 0.972 | S. cerevisiae deletion strains, locus YPR119W, strain clb2, stronger effect = lower value 0.99 | S. cerevisiae deletion strains, locus YPR141C, strain kar3, stronger effect = lower value 0.993 | S. cerevisiae deletion strains, locus YPR163C, strain tif3, stronger effect = lower value 0.982 | S. cerevisiae deletion strains, locus YPR167C, strain met16, stronger effect = lower value 0.989 | S. cerevisiae deletion strains, strain wtn01, stronger effect = lower value 0.988 | S. cerevisiae strains, strain wild type, stronger effect = lower value 1.01
